Targets with a hit are over-represented here; the source holds about 7,900 in all. About 0.6% of all pairs of compound and target were hits.
Columns and labels:
Experiment in all cases: log2 fold change, soluble protein after heating vs DMSO (PISA); higher = thermal stabilisation; K562 cells, 10 uM, 30 min; active = over 0.2 and 3.5 SD of the protein, either way, in both replicates (recomputed)
bafetinib = compound: Cc1ccc(NC(=O)c2ccc(CN3CC[C@H](N(C)C)C3)c(C(F)(F)F)c2)cc1Nc1nccc(-c2cncnc2)n1 [bafetinib]
Procedure, shortened: (§1)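 Soluble protein was quantified by TMTpro 16plex LC-MS/MS after channel sums were equalised. It was obtained as the supernatant after 21,000xg for 90 min from pooled aliquots of K562 cells (2×10^6 cells/mL, 10 μM compound, 30 min) heated for 3 min across 48°C-58°C and extracted in PBS with 0.5% NP-40 at 4°C. Thermal stability values are relative to control samples and come from duplicates. They are given as log2 fold changes.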

[1] = compound: Cc1cccc(CC(=O)N2CCc3c2ccc(-c2cn(C)c4ncnc(N)c24)c3F)n1
Procedure, shortened: as §1

nilotinib = compound: Cc1cn(-c2cc(NC(=O)c3ccc(C)c(Nc4nccc(-c5cccnc5)n4)c3)cc(C(F)(F)F)c2)cn1 [nilotinib]
Procedure, shortened: as §1

[2] = compound: Cc1nc(Nc2n[nH]c3c2CN(C(=O)N[C@H](CN(C)C)c2ccccc2)C3(C)C)c2sccc2n1
Procedure, shortened: as §1

dasatinib = compound: Cc1nc(Nc2ncc(C(=O)Nc3c(C)cccc3Cl)s2)cc(N2CCN(CCO)CC2)n1 [dasatinib]
Procedure, shortened: as §1

[3] = compound: Cc1ncc(-c2ccnc(Nc3ccc(S(C)(=O)=O)cc3)n2)n1C(C)C
Procedure, shortened: as §1

[4] = compound: Cn1cc(-c2ccc3c(c2)CCN3C(=O)Cc2cccc(C(F)(F)F)c2)c2c(N)ncnc21
Procedure, shortened: as §1

[5] = compound: Cn1cc(-c2ccc3nnc(C(F)(F)c4ccc5ncccc5c4)n3n2)cn1
Procedure, shortened: as §1

tipifarnib = compound: Cn1cncc1[C@@](N)(c1ccc(Cl)cc1)c1ccc2c(c1)c(-c1cccc(Cl)c1)cc(=O)n2C [tipifarnib]
Procedure, shortened: as §1

mubritinib = compound: FC(F)(F)c1ccc(/C=C/c2nc(COc3ccc(CCCCn4ccnn4)cc3)co2)cc1 [mubritinib]
Procedure, shortened: as §1

[6] = compound: NC(=O)Nc1cc(-c2cccc(F)c2)sc1C(=O)N[C@H]1CCCNC1
Procedure, shortened: as §1

[7] = compound: NC(=O)c1cnc(N[C@@H]2CCCC[C@@H]2N)nc1Nc1cccc(-n2nccn2)c1
Procedure, shortened: as §1

[8] = compound: NC1(c2ccc(-c3nc4ccn5c(=O)[nH]nc5c4cc3-c3ccccc3)cc2)CCC1
Procedure, shortened: as §1

[9] = compound: NCC(=O)Nc1ccc(-n2nc(C(F)(F)F)cc2-c2ccc3c(ccc4ccccc43)c2)cc1
Procedure, shortened: as §1

entinostat = compound: Nc1ccccc1NC(=O)c1ccc(CNC(=O)OCc2cccnc2)cc1 [entinostat]
Procedure, shortened: as §1

vorinostat = compound: O=C(CCCCCCC(=O)Nc1ccccc1)NO [vorinostat]
Procedure, shortened: as §1

citarinostat = compound: O=C(CCCCCCNC(=O)c1cnc(N(c2ccccc2)c2ccccc2Cl)nc1)NO [citarinostat]
Procedure, shortened: as §1

silmitasertib = compound: O=C(O)c1ccc2c(c1)nc(Nc1cccc(Cl)c1)c1ccncc12 [silmitasertib]
Procedure, shortened: as §1

[10] = compound: O=C1NC(=O)C(c2cnc3ccccn23)=C1c1cn2c3c(cc(F)cc13)CN(C(=O)N1CCCCC1)CC2
Procedure, shortened: as §1

[11] = compound: c1cc(OCCN2CCCCC2)cc(-c2n[nH]c3ccc(-c4nnc[nH]4)cc23)c1
Procedure, shortened: as §1

Measured: log2 fold change

RMC1 (UniProt Q96DM3)
UniProt Q96DM3, sequence (Q96DM3 whole entry, looked up): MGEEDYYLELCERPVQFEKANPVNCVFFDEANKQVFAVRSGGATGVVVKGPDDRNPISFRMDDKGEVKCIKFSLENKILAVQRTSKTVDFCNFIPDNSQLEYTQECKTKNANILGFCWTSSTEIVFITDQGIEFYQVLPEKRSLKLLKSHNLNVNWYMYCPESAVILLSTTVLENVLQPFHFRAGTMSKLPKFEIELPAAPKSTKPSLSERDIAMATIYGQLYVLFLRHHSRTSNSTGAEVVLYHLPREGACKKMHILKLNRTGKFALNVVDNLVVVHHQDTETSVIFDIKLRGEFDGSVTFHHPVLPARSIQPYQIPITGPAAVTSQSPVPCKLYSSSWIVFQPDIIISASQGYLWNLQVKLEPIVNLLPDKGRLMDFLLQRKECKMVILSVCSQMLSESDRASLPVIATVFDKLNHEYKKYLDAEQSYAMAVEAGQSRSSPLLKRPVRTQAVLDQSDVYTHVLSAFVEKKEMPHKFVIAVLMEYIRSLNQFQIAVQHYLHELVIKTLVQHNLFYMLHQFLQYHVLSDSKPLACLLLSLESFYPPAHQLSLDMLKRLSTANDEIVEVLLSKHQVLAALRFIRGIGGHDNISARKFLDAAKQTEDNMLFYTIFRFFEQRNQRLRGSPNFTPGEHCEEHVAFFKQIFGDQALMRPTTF
active: [8] -0.384
inactive: bafetinib -0.043 | [1] 0.072 | nilotinib -0.032 | [2] -0.047 | dasatinib -0.063 | [3] -0.082 | [4] 0.03 | [5] -0.016 | tipifarnib 0.045 | mubritinib 0.012 | [6] -0.026 | [7] -0.141 | [9] -0.039 | entinostat 0.048 | vorinostat 0.017 | citarinostat 0.04 | silmitasertib 0.025 | [10] -0.036 | [11] -0.045

RPS21 (UniProt P63220)
inactive: bafetinib 0.087 | [1] -0.057 | nilotinib 0.011 | [2] 0.072 | dasatinib 0.1 | [3] -0.012 | [4] -0.009 | [5] -0.004 | tipifarnib 0.017 | mubritinib 0.002 | [6] 0.022 | [7] 0.018 | [8] 0.114 | [9] -0.012 | entinostat -0.061 | vorinostat -0.059 | citarinostat 0.002 | silmitasertib 0.008 | [10] 0.045 | [11] -0.015

RIPK1 (UniProt Q13546)
UniProt Q13546, sequence (Q13546 whole entry, looked up): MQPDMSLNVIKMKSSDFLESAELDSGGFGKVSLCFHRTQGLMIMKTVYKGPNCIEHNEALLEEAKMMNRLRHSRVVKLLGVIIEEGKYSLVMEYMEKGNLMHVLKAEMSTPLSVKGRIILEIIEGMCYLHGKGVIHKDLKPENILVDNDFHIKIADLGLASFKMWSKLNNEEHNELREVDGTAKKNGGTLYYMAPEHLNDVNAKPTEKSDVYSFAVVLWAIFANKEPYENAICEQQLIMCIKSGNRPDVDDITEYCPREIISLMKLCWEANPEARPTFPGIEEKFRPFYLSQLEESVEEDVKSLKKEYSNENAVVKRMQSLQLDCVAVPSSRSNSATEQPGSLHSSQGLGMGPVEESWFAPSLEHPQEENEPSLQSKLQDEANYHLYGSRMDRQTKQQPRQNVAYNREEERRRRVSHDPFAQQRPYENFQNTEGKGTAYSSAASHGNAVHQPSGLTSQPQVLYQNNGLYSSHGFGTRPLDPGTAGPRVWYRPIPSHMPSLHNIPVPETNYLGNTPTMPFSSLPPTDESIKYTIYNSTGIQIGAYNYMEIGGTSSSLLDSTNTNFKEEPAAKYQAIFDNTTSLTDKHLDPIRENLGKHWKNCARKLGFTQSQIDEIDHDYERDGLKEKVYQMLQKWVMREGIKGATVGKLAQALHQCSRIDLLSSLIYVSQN
inactive: bafetinib 0.209 | nilotinib -0.007 | [2] -0.196 | dasatinib 0.197 | [5] -0.052 | tipifarnib -0.121 | mubritinib -0.089 | [6] 0.037 | [7] -0.06 | [8] -0.092 | [9] -0.009 | entinostat 0.088 | vorinostat -0.014 | citarinostat -0.006 | silmitasertib 0.025 | [10] 0.205 | [11] 0.047
active: [1] 1.12 | [3] 1.18 | [4] 1.49

RBM4 (UniProt Q9BWF3)
UniProt Q9BWF3, sequence (Q9BWF3 whole entry, looked up): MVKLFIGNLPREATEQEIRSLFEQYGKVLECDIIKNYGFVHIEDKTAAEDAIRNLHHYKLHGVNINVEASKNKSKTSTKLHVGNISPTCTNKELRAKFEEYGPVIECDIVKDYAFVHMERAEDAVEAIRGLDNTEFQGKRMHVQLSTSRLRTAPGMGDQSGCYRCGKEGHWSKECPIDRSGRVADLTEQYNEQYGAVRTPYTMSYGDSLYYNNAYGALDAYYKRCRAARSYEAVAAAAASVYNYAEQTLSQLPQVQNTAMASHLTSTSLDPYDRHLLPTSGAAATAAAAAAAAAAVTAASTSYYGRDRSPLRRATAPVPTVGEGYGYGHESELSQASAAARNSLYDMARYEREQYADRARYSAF
inactive: bafetinib -0.049 | [1] -0.01 | nilotinib -0.047 | [2] -0.095 | dasatinib -0.033 | [3] -0.039 | [4] -0.054 | [5] -0.063 | tipifarnib -0.013 | mubritinib -0.082 | [6] 0.015 | [7] -0.031 | [8] -0.017 | [9] -0.033 | entinostat 0.023 | vorinostat 0.06 | citarinostat -0.015 | silmitasertib 0.095 | [10] -0.002 | [11] -0.092

RPS6KA2 isoform 2 (UniProt Q15349)
UniProt Q15349, sequence (Q15349 whole entry, looked up): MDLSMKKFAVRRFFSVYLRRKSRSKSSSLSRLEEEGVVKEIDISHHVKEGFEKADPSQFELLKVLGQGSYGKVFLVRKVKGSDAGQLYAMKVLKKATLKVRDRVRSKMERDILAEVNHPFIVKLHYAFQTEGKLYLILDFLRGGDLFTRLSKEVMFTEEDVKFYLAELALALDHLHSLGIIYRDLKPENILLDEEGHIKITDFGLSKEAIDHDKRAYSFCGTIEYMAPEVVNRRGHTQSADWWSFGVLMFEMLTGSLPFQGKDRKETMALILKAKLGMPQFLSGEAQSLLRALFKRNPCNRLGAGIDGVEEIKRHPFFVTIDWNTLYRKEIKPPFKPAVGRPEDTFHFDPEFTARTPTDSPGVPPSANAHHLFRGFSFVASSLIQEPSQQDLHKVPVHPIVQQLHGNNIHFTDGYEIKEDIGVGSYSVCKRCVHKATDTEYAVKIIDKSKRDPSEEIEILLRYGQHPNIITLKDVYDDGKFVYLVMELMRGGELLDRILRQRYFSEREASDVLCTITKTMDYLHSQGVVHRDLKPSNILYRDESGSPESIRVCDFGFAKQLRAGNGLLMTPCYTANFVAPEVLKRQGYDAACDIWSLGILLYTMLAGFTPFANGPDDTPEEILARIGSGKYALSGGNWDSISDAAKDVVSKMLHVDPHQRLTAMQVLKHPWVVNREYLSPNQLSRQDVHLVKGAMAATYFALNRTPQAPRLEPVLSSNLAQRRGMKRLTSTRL
active: [2] -0.571
inactive: bafetinib -0.112 | [1] 0.15 | nilotinib 0.008 | dasatinib -0.228 | [3] -0.013 | [4] 0.001 | [5] 0.021 | tipifarnib -0.069 | mubritinib 0.085 | [6] -0.129 | [7] -0.256 | [8] -0.269 | [9] -0.035 | entinostat 0.067 | vorinostat 0.122 | citarinostat 0.106 | silmitasertib -0.044 | [10] -0.056 | [11] -0.295

RAVER1 (UniProt E9PAU2)
inactive: bafetinib -0.155 | [1] 0 | nilotinib -0.091 | [2] -0.319 | dasatinib -0.309 | [3] -0.299 | [4] 0.155 | [5] 0.011 | tipifarnib -0.351 | mubritinib 0.134 | [6] -0.063 | [7] -0.35 | [8] -0.1 | [9] -0.32 | entinostat 0.211 | vorinostat 0.207 | citarinostat 0.166 | silmitasertib -0.022 | [10] -0.244 | [11] -0.088

RPRD1B (UniProt Q9NQG5)
UniProt Q9NQG5, sequence (Q9NQG5 whole entry, looked up): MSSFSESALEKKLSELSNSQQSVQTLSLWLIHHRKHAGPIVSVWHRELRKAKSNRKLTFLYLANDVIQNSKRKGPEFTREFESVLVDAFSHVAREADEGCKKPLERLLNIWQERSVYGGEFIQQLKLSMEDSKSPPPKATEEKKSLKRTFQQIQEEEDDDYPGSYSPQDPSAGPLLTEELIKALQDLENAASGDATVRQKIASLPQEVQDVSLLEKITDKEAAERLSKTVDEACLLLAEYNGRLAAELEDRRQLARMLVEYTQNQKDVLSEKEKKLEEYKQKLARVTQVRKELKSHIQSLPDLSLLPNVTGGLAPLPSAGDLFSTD
active: [10] -0.346
inactive: bafetinib -0.036 | [1] 0.04 | nilotinib -0.036 | [2] -0.072 | dasatinib -0.099 | [3] -0.024 | [4] -0.021 | [5] -0.035 | tipifarnib -0.039 | mubritinib 0.032 | [6] -0.058 | [7] -0.03 | [8] -0.087 | [9] -0.081 | entinostat 0.051 | vorinostat 0.049 | citarinostat 0.029 | silmitasertib 0.031 | [11] -0.049

RPS6KA1 isoform 2 (UniProt Q15418)
UniProt Q15418, sequence (Q15418 whole entry, looked up): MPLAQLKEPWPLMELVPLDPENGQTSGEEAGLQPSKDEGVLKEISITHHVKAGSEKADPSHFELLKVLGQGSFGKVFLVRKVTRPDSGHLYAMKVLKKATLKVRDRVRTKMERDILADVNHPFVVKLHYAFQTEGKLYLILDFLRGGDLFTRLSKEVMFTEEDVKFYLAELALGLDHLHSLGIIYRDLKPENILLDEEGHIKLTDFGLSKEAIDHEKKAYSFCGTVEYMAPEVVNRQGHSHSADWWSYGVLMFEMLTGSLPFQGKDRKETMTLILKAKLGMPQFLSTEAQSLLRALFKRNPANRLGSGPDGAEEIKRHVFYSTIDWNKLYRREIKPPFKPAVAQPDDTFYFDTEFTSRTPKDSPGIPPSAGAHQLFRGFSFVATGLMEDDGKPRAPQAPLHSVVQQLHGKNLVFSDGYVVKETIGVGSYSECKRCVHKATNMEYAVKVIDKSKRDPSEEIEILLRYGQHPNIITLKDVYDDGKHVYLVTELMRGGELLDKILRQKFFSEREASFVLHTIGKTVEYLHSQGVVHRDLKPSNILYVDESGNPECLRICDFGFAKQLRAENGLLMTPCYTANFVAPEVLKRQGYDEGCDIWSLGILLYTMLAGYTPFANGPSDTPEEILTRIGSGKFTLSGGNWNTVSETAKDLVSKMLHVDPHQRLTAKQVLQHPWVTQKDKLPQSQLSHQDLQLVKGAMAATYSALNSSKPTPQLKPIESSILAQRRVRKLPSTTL
inactive: bafetinib -0.051 | [1] 0.081 | nilotinib -0.002 | dasatinib -0.281 | [3] -0.044 | [4] -0.019 | [5] 0 | tipifarnib -0.056 | mubritinib 0.041 | [6] -0.131 | [7] -0.242 | [8] -0.205 | [9] -0.096 | entinostat 0.06 | vorinostat 0.109 | citarinostat 0.058 | silmitasertib -0.08 | [10] -0.099 | [11] -0.32
active: [2] -0.569

RARS (UniProt P54136)
UniProt P54136, sequence (P54136 whole entry, looked up): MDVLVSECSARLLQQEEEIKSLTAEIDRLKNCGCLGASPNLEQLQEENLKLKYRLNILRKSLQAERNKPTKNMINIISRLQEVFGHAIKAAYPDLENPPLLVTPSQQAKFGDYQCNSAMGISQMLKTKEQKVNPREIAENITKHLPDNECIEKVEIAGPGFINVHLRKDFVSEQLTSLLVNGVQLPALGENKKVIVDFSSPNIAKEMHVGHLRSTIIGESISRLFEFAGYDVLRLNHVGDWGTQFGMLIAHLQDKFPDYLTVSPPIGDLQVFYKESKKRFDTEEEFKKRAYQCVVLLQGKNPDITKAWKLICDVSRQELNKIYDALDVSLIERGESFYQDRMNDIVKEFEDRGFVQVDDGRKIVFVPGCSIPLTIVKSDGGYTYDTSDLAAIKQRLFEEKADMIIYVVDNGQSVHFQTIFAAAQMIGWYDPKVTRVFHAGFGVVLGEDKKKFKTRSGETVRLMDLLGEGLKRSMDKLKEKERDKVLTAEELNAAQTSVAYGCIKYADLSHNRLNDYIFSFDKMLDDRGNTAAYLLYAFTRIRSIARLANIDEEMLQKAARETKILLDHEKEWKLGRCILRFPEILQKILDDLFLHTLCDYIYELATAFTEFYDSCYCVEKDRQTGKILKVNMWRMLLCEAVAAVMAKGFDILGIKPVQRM
inactive: bafetinib 0.04 | [1] 0.069 | nilotinib -0.057 | [2] -0.021 | dasatinib -0.071 | [3] 0.053 | [4] -0.08 | [5] -0.125 | tipifarnib -0.117 | mubritinib -0.116 | [6] 0.098 | [7] -0.076 | [8] 0.032 | [9] -0.01 | entinostat 0.041 | vorinostat 0.115 | citarinostat 0.028 | silmitasertib 0.107 | [10] 0.325 | [11] -0.135

SLC18B1 (UniProt Q6NT16)
UniProt Q6NT16, sequence (Q6NT16 whole entry, looked up): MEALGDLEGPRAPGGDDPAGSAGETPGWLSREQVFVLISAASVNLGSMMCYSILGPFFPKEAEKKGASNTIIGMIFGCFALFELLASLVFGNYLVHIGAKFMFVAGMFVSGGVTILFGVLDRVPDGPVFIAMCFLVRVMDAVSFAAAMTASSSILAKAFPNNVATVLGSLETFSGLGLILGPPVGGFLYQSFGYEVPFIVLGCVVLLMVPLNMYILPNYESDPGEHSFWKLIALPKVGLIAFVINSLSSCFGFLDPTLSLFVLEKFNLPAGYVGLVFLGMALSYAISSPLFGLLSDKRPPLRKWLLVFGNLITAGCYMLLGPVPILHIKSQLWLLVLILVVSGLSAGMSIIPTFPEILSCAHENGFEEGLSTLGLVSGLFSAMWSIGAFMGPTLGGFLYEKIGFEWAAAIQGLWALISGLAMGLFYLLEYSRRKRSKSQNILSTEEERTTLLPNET
inactive: bafetinib -0.071 | [1] 0 | nilotinib -0.024 | [2] 0.04 | dasatinib 0.063 | [3] -0.016 | [4] 0.034 | [5] 0.198 | tipifarnib -0.029 | mubritinib -0.018 | [6] -0.003 | [7] 0.022 | [8] -0.093 | [9] -0.025 | entinostat 0.038 | vorinostat -0.162 | citarinostat 0.019 | silmitasertib 0.076 | [10] 0.044 | [11] -0.044

RRAGB (UniProt Q5VZM2)
UniProt Q5VZM2, sequence (Q5VZM2 whole entry, looked up): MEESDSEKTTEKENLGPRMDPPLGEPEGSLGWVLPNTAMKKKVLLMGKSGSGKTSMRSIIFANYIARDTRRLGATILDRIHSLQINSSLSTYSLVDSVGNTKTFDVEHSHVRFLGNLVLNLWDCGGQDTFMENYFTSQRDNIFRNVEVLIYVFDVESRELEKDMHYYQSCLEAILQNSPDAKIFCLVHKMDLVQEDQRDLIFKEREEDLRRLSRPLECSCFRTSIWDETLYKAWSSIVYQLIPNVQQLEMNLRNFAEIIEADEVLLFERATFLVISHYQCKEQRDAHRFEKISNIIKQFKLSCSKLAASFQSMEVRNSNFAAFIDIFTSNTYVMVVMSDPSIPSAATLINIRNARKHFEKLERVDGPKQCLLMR
active: [8] -0.317
inactive: bafetinib -0.079 | [1] -0.045 | nilotinib 0.031 | [2] -0.003 | dasatinib 0.041 | [3] 0.009 | [4] 0.06 | [5] 0.043 | tipifarnib -0.025 | mubritinib 0.037 | [6] 0.112 | [7] -0.017 | [9] 0.023 | entinostat 0.012 | vorinostat 0.018 | citarinostat -0.006 | silmitasertib 0.031 | [10] 0.008 | [11] 0.05

SHCBP1 (UniProt Q8NEM2)
active: [2] -0.459
inactive: bafetinib -0.017 | [1] 0.041 | nilotinib -0.207 | dasatinib -0.091 | [3] 0.003 | [4] 0.223 | [5] 0.004 | tipifarnib 0.299 | mubritinib 0.1 | [6] 0.01 | [7] -0.017 | [8] -0.107 | [9] -0.08 | entinostat -0.063 | vorinostat 0.039 | citarinostat 0.136 | silmitasertib 0.025 | [10] -0.087 | [11] -0.091

SETMAR (UniProt Q53H47)
active: citarinostat -0.629
inactive: bafetinib 0 | [1] -0.07 | nilotinib -0.104 | [2] 0.117 | dasatinib -0.013 | [3] 0.163 | [4] 0.028 | [5] 0.127 | tipifarnib 0.054 | mubritinib 0.04 | [6] 0.11 | [7] -0.024 | [8] 0.05 | [9] -0.078 | entinostat -0.032 | vorinostat 0.004 | silmitasertib -0.064 | [10] -0.105 | [11] -0.255

RPS14 (UniProt P62263)
inactive: bafetinib 0.265 | [1] -0.061 | nilotinib 0.029 | [2] 0.184 | dasatinib -0.011 | [3] -0.047 | [4] -0.081 | [5] -0.091 | tipifarnib 0.07 | mubritinib -0.05 | [6] 0.056 | [7] 0.142 | [8] 0.149 | [9] 0.08 | entinostat -0.033 | vorinostat -0.106 | citarinostat -0.089 | silmitasertib -0.041 | [10] 0.209 | [11] -0.069

SCD (UniProt O00767)
inactive: bafetinib -0.153 | [1] 0.109 | nilotinib -0.063 | [2] -0.007 | dasatinib -0.026 | [3] -0.019 | [4] 0.013 | [5] 0.034 | tipifarnib 0.075 | mubritinib 0.019 | [6] -0.064 | [7] -0.151 | [8] -0.071 | [9] -0.054 | entinostat -0.043 | silmitasertib 0.083 | [10] 0.051 | [11] -0.005
active: vorinostat -0.382 | citarinostat -0.403

RPL38 (UniProt P63173)
inactive: bafetinib 0.089 | [1] 0.01 | nilotinib 0.026 | [2] 0.155 | dasatinib 0.057 | [3] -0.003 | [4] -0.023 | [5] -0.022 | tipifarnib -0.021 | mubritinib 0.006 | [6] -0.005 | [7] 0.022 | [8] 0.09 | [9] 0.024 | entinostat -0.022 | vorinostat 0.002 | citarinostat -0.003 | silmitasertib -0.008 | [10] 0 | [11] -0.094

From the supplement of paper PMC10849652
